Test results reported in the supplement of paper PMC8728848.
Many of the other results were omitted from the sample, so the strongest signals are more common in it than they were.

What was measured:
Test in all cases: glycan array binding signal (z-score within array); higher = stronger binding
Conditions in all cases: glycan notation: IUPAC condensed, linker removed; mutation: D21K
[1] = target: Fuc(a1-2)Gal(b1-3)GalNAc(a1-3)[Fuc(a1-2)]Gal(b1-4)GlcNAc
Outline: (§1)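 The binding signal is a Z-score computed within each array. Data were drawn from 3228 arrays in the Consortium for Functional Glycomics database, restricted to those with a known protein sequence. Scores were averaged over arrays of the same protein sequence at different concentrations or buffers, and over linkers, and negative values can be taken as non-binding.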

[2] = target: Fuc(a1-2)Gal(b1-4)[Fuc(a1-3)]GlcNAc
Outline: as §1

[3] = target: Fuc(a1-2)[Gal(a1-3)]Gal(b1-4)GlcNAc
Outline: as §1

[4] = target: Fuc(a1-2)[Gal(a1-3)]Gal(b1-4)GlcNAc(b1-3)GalNAc
Outline: as §1

[5] = target: Fuc(a1-2)[Gal(a1-3)]Gal(b1-4)GlcNAc(b1-3)[Fuc(a1-2)[Gal(a1-3)]Gal(b1-4)GlcNAc(b1-6)]GalNAc
Outline: as §1

[6] = target: Fuc(a1-2)[Gal(a1-3)]Gal(b1-4)GlcNAc(b1-6)GalNAc
Outline: as §1

[7] = target: Fuc(a1-2)[Gal(a1-3)]Gal(b1-4)[Fuc(a1-3)]GlcNAc
Outline: as §1

[8] = target: Fuc(a1-2)[GalNAc(a1-3)]Gal(b1-4)GlcNAc(b1-2)Man(a1-3)[Fuc(a1-2)[GalNAc(a1-3)]Gal(b1-4)GlcNAc(b1-2)Man(a1-6)]Man(b1-4)GlcNAc(b1-4)GlcNAc
Outline: as §1

[9] = target: Fuc(a1-2)[GalNAc(a1-3)]Gal(b1-4)GlcNAc(b1-3)[Fuc(a1-2)[GalNAc(a1-3)]Gal(b1-4)GlcNAc(b1-6)]GalNAc
Outline: as §1

[10] = target: Gal(a1-3)Gal(b1-4)GlcNAc(b1-2)Man
Outline: as §1

Gal(a1-4)GlcNAc = target: Gal(a1-4)GlcNAc
Outline: as §1

Gal(a1-6)Glc = target: Gal(a1-6)Glc
Outline: as §1

[11] = target: Gal(b1-3)GalNAc(b1-3)Gal(a1-4)Gal(b1-4)Glc
Outline: as §1

[12] = target: Gal(b1-3)GalNAc(b1-4)[Neu5Ac(a2-3)]Gal(b1-4)Glc
Outline: as §1

[13] = target: Gal(b1-3)GlcNAc(b1-2)Man(a1-3)[GlcNAc(b1-4)][Gal(b1-3)GlcNAc(b1-2)Man(a1-6)]Man(b1-4)GlcNAc(b1-4)GlcNAc
Outline: as §1

[14] = target: Gal(b1-3)GlcNAc(b1-3)Gal(b1-4)Glc
Outline: as §1

[15] = target: Gal(b1-3)GlcNAc(b1-3)Gal(b1-4)GlcNAc(b1-3)Gal(b1-4)GlcNAc(b1-2)[Gal(b1-3)GlcNAc(b1-3)Gal(b1-4)GlcNAc(b1-3)Gal(b1-4)GlcNAc(b1-6)]Man(a1-6)[Gal(b1-3)GlcNAc(b1-3)Gal(b1-4)GlcNAc(b1-3)Gal(b1-4)GlcNAc(b1-2)Man(a1-3)]Man(b1-4)GlcNAc(b1-4)[Fuc(a1-6)]GlcNAc
Outline: as §1

Gal(b1-3)GlcNAc6S = target: Gal(b1-3)GlcNAc6S
Outline: as §1

[16] = target: Gal(b1-3)[Fuc(a1-4)]GlcNAc(b1-2)Man(a1-3)[Gal(b1-3)[Fuc(a1-4)]GlcNAc(b1-2)Man(a1-6)]Man(b1-4)GlcNAc(b1-4)[Fuc(a1-6)]GlcNAc
Outline: as §1

[17] = target: Gal(b1-3)[GlcNAc(b1-6)]GalNAc
Outline: as §1

[18] = target: Gal(b1-4)GlcNAc(b1-3)Gal(b1-4)GlcNAc(b1-2)Man(a1-3)[Gal(b1-4)GlcNAc(b1-3)Gal(b1-4)GlcNAc(b1-2)Man(a1-6)]Man(b1-4)GlcNAc(b1-4)[Fuc(a1-6)]GlcNAc
Outline: as §1

[19] = target: Gal(b1-4)GlcNAc(b1-3)Gal(b1-4)GlcNAc(b1-3)Gal(b1-4)GlcNAc(b1-3)Gal(b1-4)GlcNAc(b1-2)[Gal(b1-4)GlcNAc(b1-3)Gal(b1-4)GlcNAc(b1-3)Gal(b1-4)GlcNAc(b1-3)Gal(b1-4)GlcNAc(b1-6)]Man(a1-6)[Gal(b1-4)GlcNAc(b1-3)Gal(b1-4)GlcNAc(b1-3)Gal(b1-4)GlcNAc(b1-3)Gal(b1-4)GlcNAc(b1-2)Man(a1-3)]Man(b1-4)GlcNAc(b1-4)[Fuc(a1-6)]GlcNAc
Outline: as §1

[20] = target: Gal(b1-4)GlcNAc(b1-3)Gal(b1-4)GlcNAc(b1-3)GalNAc
Outline: as §1

[21] = target: Gal(b1-4)GlcNAc(b1-3)Gal(b1-4)GlcNAc(b1-6)[Gal(b1-3)]GalNAc
Outline: as §1

[22] = target: Gal(b1-4)GlcNAc(b1-3)Gal(b1-4)[Fuc(a1-3)]GlcNAc(b1-3)Gal(b1-4)[Fuc(a1-3)]GlcNAc
Outline: as §1

Gal3S6S(b1-4)GlcNAc = target: Gal3S6S(b1-4)GlcNAc
Outline: as §1

Gal6S(b1-3)GlcNAc6S = target: Gal6S(b1-3)GlcNAc6S
Outline: as §1

## KILRGVCKKIMRTFLRRISKKILTGKK [C7A (Sus scrofa)]
[1]
  glycan array binding signal (z-score): -0.784
[2]
  glycan array binding signal (z-score): -1.12
[3]
  glycan array binding signal (z-score): 0.504
[4]
  glycan array binding signal (z-score): -1.37
[5]
  glycan array binding signal (z-score): -0.287
[6]
  glycan array binding signal (z-score): 0.121
[7]
  glycan array binding signal (z-score): 1.3
[8]
  glycan array binding signal (z-score): -0.971
[9]
  glycan array binding signal (z-score): 0.698
[10]
  glycan array binding signal (z-score): -0.255
Gal(a1-4)GlcNAc
  glycan array binding signal (z-score): -1.02
Gal(a1-6)Glc
  glycan array binding signal (z-score): -1.76
[11]
  glycan array binding signal (z-score): 2.25
[12]
  glycan array binding signal (z-score): 0.649
[13]
  glycan array binding signal (z-score): 0.213
[14]
  glycan array binding signal (z-score): -0.894
[15]
  glycan array binding signal (z-score): 0.352
Gal(b1-3)GlcNAc6S
  glycan array binding signal (z-score): 1.73
[16]
  glycan array binding signal (z-score): -1.63
[17]
  glycan array binding signal (z-score): -0.867
[18]
  glycan array binding signal (z-score): 3.05
[19]
  glycan array binding signal (z-score): -0.172
[20]
  glycan array binding signal (z-score): 2.33
[21]
  glycan array binding signal (z-score): 2.48
[22]
  glycan array binding signal (z-score): -0.696
Gal3S6S(b1-4)GlcNAc
  glycan array binding signal (z-score): 2.5
Gal6S(b1-3)GlcNAc6S
  glycan array binding signal (z-score): 2.66
